# Assay results taken from PubChem BioAssay (EPA / NIEHS).
# Activity calls are given as the source filed them. The calls were made as follows: active = hit-call score of the fitted dose curve at least 0.9, where 1 is the maximum; inactive = score below 0.9.
# Test: ATG_CMV_CIS: Attagene CIS-FACTORIAL HepG2 Assay for human CMV (Internal Marker) (AID 2282928);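 also: endpoint acts as a background internal control marker rather than a target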
# Conditions: HepG2 CMV promoter reporter, transcription factor profiling; actives raise or lower the signal
# How it was run: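 Fluorescence intensity of RT-PCR-derived reporter fragments, resolved by capillary electrophoresis, gives the signal. HepG2 liver cells bearing transfected cis-element reporters were treated 24 h; activity in either direction was fit relative to DMSO-treated controls.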
SMILES,outcome,AC50
Nc1ccc(-c2ccc(N)c(N)c2)cc1N,inactive,
CCOP(O)OCC,inactive,
C#CC1(O)CCCCC1,inactive,
O=c1[nH]c(Cl)c(Cl)cc1Cl,inactive,
CCC(C)c1cc(C(C)(C)C)cc(-n2nc3ccccc3n2)c1O (stereo not drawn),inactive,
[CH3][Sn]([Cl])([Cl])[Cl],inactive,
Nc1c(Cl)c(Cl)c(Cl)c(Cl)c1Cl,,34.2 µM (active)
COC(=O)c1ccccc1S(=O)(=O)NC(=O)Nc1nc(C)cc(C)n1,inactive,
Nc1ccccc1C(=O)OCCc1ccccc1,inactive,
N#Cc1cccc(C#N)c1,inactive,
O=C(O)CCCc1ccc(N(CCCl)CCCl)cc1,inactive,
Nc1cc(Cl)cc(Cl)c1,inactive,
COc1ncc(F)c2nc(S(=O)(=O)Nc3c(F)cccc3F)nn12,inactive,
COC(C)(C)CCC[C@H](C)C/C=C/C(C)=C/C(=O)OC(C)C,,100 µM (active)
[CH3][Sn]([CH3])([Cl])[Cl],inactive,
BrCBr,inactive,
CCc1cccc(C)c1N(C(=O)CCl)[C@@H](C)COC,inactive,
O=P1(NCCCl)OCCCN1CCCl (stereo not drawn),inactive,
CC(Cc1ccc(C(C)(C)C)cc1)CN1C[C@@H](C)O[C@@H](C)C1 (stereo partly drawn),,38.6 µM (active)
O=C(O)c1cc[c]([Hg][Cl])cc1,inactive,

SMILES,outcome,AC50
C[N+](C)(C)CC(=O)O,inactive,
O=S(=O)(c1ccccc1)c1ccccc1,inactive,
Clc1ccc(-c2ccccc2)cc1,,139 µM (active)
CN(C)C(=O)C(c1ccccc1)c1ccccc1,inactive,
C=CCc1ccc(OC(=O)Cc2ccccc2)c(OC)c1,inactive,
O=P(O)(Oc1ccccc1)Oc1ccccc1,inactive,
CC1CCCC1.[C-]#[O+].[C-]#[O+].[C-]#[O+].[Mn],inactive,
O=C(O)COc1ccccc1,inactive,
[Cl][Sb]([Cl])[Cl],inactive,
CCC(=O)c1ccc(Cl)cc1,inactive,
Cc1ccc(N(SC(F)(Cl)Cl)S(=O)(=O)N(C)C)cc1,,15.8 µM (active)
CC1(C)CC(=O)CC(C)(C)N1[O],inactive,
SCc1ccco1,,62.8 µM (active)
O=CNC(N1CCN(C(NC=O)C(Cl)(Cl)Cl)CC1)C(Cl)(Cl)Cl (stereo not drawn),inactive,
Oc1cc(Cl)ccc1Cl,inactive,
O=[N+]([O-])c1cc(C(F)(F)F)c(Cl)c([N+](=O)[O-])c1Cl,,5.9 µM (active)
C[C@]12CCC(=O)C(O)=C1CC[C@@H]1[C@@H]2CC[C@]2(C)C(=O)CC[C@@H]12,inactive,
CSc1nc(N=[N+]=[N-])nc(NC(C)C)n1,,52.8 µM (active)
O=[N+]([O-])O.O=[N+]([O-])O.[Cd],,0.873 µM (active)

# Test: ATG_DR4_LXR_CIS: Attagene CIS-FACTORIAL HepG2 Assay for human Liver X Receptor (LXR), DR4 submotif (AID 2282929)
# Conditions: HepG2 Attagene DR4 cis-reporter, mRNA transcription; actives raise or lower the signal
# How it was run: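 HepG2 cells transiently transfected with cis-promoter-driven multiplexed reporter units (DR4 element) were dosed for 24 h. Reporter mRNA was quantified by RT-PCR, fluorescent primer extension, HpaI digestion and capillary electrophoresis; bidirectional fitting versus DMSO baseline.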
SMILES,outcome,AC50
Nc1ccc(-c2ccc(N)c(N)c2)cc1N,inactive,
CCOP(O)OCC,inactive,
C#CC1(O)CCCCC1,inactive,
O=c1[nH]c(Cl)c(Cl)cc1Cl,inactive,
CCC(C)c1cc(C(C)(C)C)cc(-n2nc3ccccc3n2)c1O (stereo not drawn),,19.3 µM (active)
[CH3][Sn]([Cl])([Cl])[Cl],inactive,
Nc1c(Cl)c(Cl)c(Cl)c(Cl)c1Cl,inactive,
COC(=O)c1ccccc1S(=O)(=O)NC(=O)Nc1nc(C)cc(C)n1,inactive,
Nc1ccccc1C(=O)OCCc1ccccc1,inactive,
N#Cc1cccc(C#N)c1,inactive,
O=C(O)CCCc1ccc(N(CCCl)CCCl)cc1,,112 µM (active)
Nc1cc(Cl)cc(Cl)c1,inactive,
COc1ncc(F)c2nc(S(=O)(=O)Nc3c(F)cccc3F)nn12,inactive,
COC(C)(C)CCC[C@H](C)C/C=C/C(C)=C/C(=O)OC(C)C,,72.9 µM (active)
[CH3][Sn]([CH3])([Cl])[Cl],inactive,
BrCBr,inactive,
CCc1cccc(C)c1N(C(=O)CCl)[C@@H](C)COC,inactive,
O=P1(NCCCl)OCCCN1CCCl (stereo not drawn),inactive,
CC(Cc1ccc(C(C)(C)C)cc1)CN1C[C@@H](C)O[C@@H](C)C1 (stereo partly drawn),inactive,
O=C(O)c1cc[c]([Hg][Cl])cc1,inactive,

SMILES,outcome,AC50
C[N+](C)(C)CC(=O)O,inactive,
O=S(=O)(c1ccccc1)c1ccccc1,inactive,
Clc1ccc(-c2ccccc2)cc1,inactive,
CN(C)C(=O)C(c1ccccc1)c1ccccc1,inactive,
C=CCc1ccc(OC(=O)Cc2ccccc2)c(OC)c1,inactive,
O=P(O)(Oc1ccccc1)Oc1ccccc1,inactive,
CC1CCCC1.[C-]#[O+].[C-]#[O+].[C-]#[O+].[Mn],inactive,
O=C(O)COc1ccccc1,inactive,
[Cl][Sb]([Cl])[Cl],inactive,
CCC(=O)c1ccc(Cl)cc1,inactive,
Cc1ccc(N(SC(F)(Cl)Cl)S(=O)(=O)N(C)C)cc1,,15.2 µM (active)
CC1(C)CC(=O)CC(C)(C)N1[O],inactive,
SCc1ccco1,inactive,
O=CNC(N1CCN(C(NC=O)C(Cl)(Cl)Cl)CC1)C(Cl)(Cl)Cl (stereo not drawn),inactive,
Oc1cc(Cl)ccc1Cl,inactive,
O=[N+]([O-])c1cc(C(F)(F)F)c(Cl)c([N+](=O)[O-])c1Cl,,5.08 µM (active)
C[C@]12CCC(=O)C(O)=C1CC[C@@H]1[C@@H]2CC[C@]2(C)C(=O)CC[C@@H]12,inactive,
CSc1nc(N=[N+]=[N-])nc(NC(C)C)n1,inactive,
O=[N+]([O-])O.O=[N+]([O-])O.[Cd],,0.666 µM (active)
